In this assay the test system is Scedosporium aurantiacum CBS 136046. Nature of the assay: growth inhibition relative to DMSO control (OD600); higher = more antifungal activity, active = 80 or more; extreme values may be limits of the assay. The following applies: 5 µM; 72 h; 37 °C.
`CC(Oc1ccc(Cl)cc1Cl)C(=O)NCc1ccc2c(c1)OCO2` (stereo not drawn): the growth inhibition is 17.5% (inactive).
On to `CC(=O)NC[C@H]1CN(c2ccc(N3CCSCC3)c(F)c2)C(=O)O1`, for which the growth inhibition was 29.2% (inactive).
In the case of `COc1cc(NCc2ccc3nc(N)nc(N)c3c2C)cc(OC)c1OC`, the growth inhibition was 0.273% (inactive).
Then `NNC(=O)c1ccncc1`, with 3.54% (inactive).
As to `COc1ccc(NS(=O)(=O)c2ccc(Cl)s2)cn1`, the growth inhibition is 11.2% (inactive).
Take `CCCNc1ccc(S(=O)(=O)Nc2cc(C)on2)cc1`: the growth inhibition is 0.262% (inactive).
For the molecule `O[C@@](Cn1cnnn1)(c1ccc(F)cc1F)C(F)(F)c1ccc(-c2ccc(OCC(F)(F)F)cc2)cn1`, the growth inhibition was 47.1% (inactive).
With `CC[C@@H](CO)NCCN[C@@H](CC)CO` the figure was 11.4% (inactive).
With `NC(=O)c1nccn([C@@H]2O[C@H](CO)[C@@H](O)[C@H]2O)c1=O` the figure was 2% (inactive).
With `Cc1nc(Nc2ccc(F)cc2)nc(N2CCc3ccccc3C2C)c1C` (stereo not drawn) the figure was 25.2% (inactive); with `Cc1cc(-c2ccccc2)c(C(=O)C(=O)Nc2ccc(N3CCN(c4ncc(F)cn4)CC3)cc2)n1C`, 81.8% (active).
Regarding `CC(C)(C)c1ccc(OCCn2nc(C(=O)O)c3ccccc3c2=O)cc1`, the growth inhibition is 16.2% (inactive).
With `O=C(NCCN1CCCCC1)c1cccc(C(F)(F)F)c1` the figure was 10.1% (inactive); with `CCc1nc(N)nc(N)c1C#CCc1ccccc1`, 30.8% (inactive).
Turning to `Cc1cccc(CC(=O)N[C@H]2CCOC2=O)c1`, the growth inhibition is 16.6% (inactive).
On to `NC1C2CC3CC(C2)CC1C3` (stereo not drawn), for which the growth inhibition was 23.6% (inactive).
With `N#Cc1cc([N+](=O)[O-])ccc1Oc1ccccc1Cl` the figure was 20.3% (inactive).
Then `CC(C)(C)c1ccc(Oc2ccc(N)cc2)cc1`, with 15.8% (inactive).
Turning to `O=S(=O)(Nc1cccc2cccnc12)c1ccccc1`, the growth inhibition is 13.6% (inactive).
With `CCCCOC(=O)Nc1cc2nc(C3CCCCC3)[nH]c2cc1N(CC)CC` the figure was 39.7% (inactive); with `O=C(O)c1sccc1S(=O)(=O)n1ccc2cc(Br)ccc21`, 14.6% (inactive); with `O=C(O)[C@H]1C2CCC(CC2)[C@@H]1Nc1nc(-c2c[nH]c3ncc(F)cc23)ncc1F`, 10.2% (inactive).
Turning to `NCC(=O)Nc1ccc(-n2nc(C(F)(F)F)cc2-c2ccc3c(ccc4ccccc43)c2)cc1`, the growth inhibition was 25.5% (inactive).
Consider `CCC(C)n1ncn(-c2ccc(N3CCN(c4ccc(OCC5COC(Cn6cncn6)(c6ccc(Cl)cc6Cl)O5)cc4)CC3)cc2)c1=O` (stereo not drawn), for which the growth inhibition was 57.2% (inactive).
With `COc1ccc(NC(=O)c2cc3ccccn3n2)cc1`, the growth inhibition was 36.8% (inactive).
For `COc1ccc(-n2cnc3cc(NCc4ccco4)ccc32)cc1`, the growth inhibition was 9.11% (inactive).
Take `O=C(/C=C\n1cnc(-c2cc(C(F)(F)F)cc(C(F)(F)F)c2)n1)NNc1ccccn1`: the growth inhibition was 24.4% (inactive).
Then `NC[C@H]1O[C@H](O[C@H]2[C@H](O)[C@@H](O[C@H]3O[C@H](CO)[C@@H](O)[C@H](N)[C@H]3O)[C@H](N)C[C@@H]2N)[C@H](N)C[C@@H]1O`, with 15.5% (inactive); and `CC1(C)[C@H](C(=O)O)N2C(=O)C[C@H]2S1(=O)=O`, with 0% (inactive).
Consider `O=C(Nc1ccc(-c2ccccc2)cc1)C1=C(O)C(Cc2ccccc2)OC1=O` (stereo not drawn), for which the growth inhibition was 45.3% (inactive).
Then `CCc1nc2ccc(Cl)cn2c1C(=O)NCc1ccc(N2CCC(c3ccc(OC(F)(F)F)cc3)CC2)cc1`, with 21.8% (inactive); and `Nc1nc(Nc2ccc3nc(-c4ccc(F)cc4)cc(N)c3c2)cc(-c2ccccc2)n1`, with 17.1% (inactive); and `CC(C)(C)c1cc(CCC(=O)N2CCC2)cc(C(C)(C)C)c1O`, with 11.9% (inactive).
With `CCCC1(C2CC2)c2cc(Cl)ccc2NC(=O)N1C` (stereo not drawn) the figure was 18.8% (inactive); with `Cc1c[nH]c(=O)nc1NCc1ccccc1`, 10.8% (inactive).
`COc1cc(C(C(=O)NC2CCCCC2)N(C(=O)Cc2c[nH]c3ccccc23)c2ccc(C(C)C)cc2)cc(OC)c1OC` (stereo not drawn): the growth inhibition was 6.79% (inactive).
On to `Cc1onc(-c2ccccc2Cl)c1C(=O)N[C@@H]1C(=O)N2[C@@H]1SC(C)(C)[C@@H]2C(=O)O`, for which the growth inhibition was 0.0225% (inactive).
Then `CCC(C)(C)c1ccc(CC(C)CN2C[C@@H](C)O[C@@H](C)C2)cc1` (stereo partly drawn), with 84.7% (active).

These data come from the supplement of paper PMC9897528.
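Further: conidia screened in RPMI 1640 medium under 5% CO2, growth read by spectrophotometer, medium with 0.5% DMSO serving as the untreated reference.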
